MCF10A rereplic = inducers of DNA re-replication in MCF 10A breast cells | MCF 10A DNA re-replication, Hoechst nuclear intensity, 48 h | Potency, µM (doses to about 46.1 µM), hits mostly activators | actives 2.9% (n = 350,000); also: nearly all actives have a fitted effect of over 50% in size
KB-3-1 tox = kills parental KB-3-1 adenocarcinoma cells. KB-3-1 viability, CellTiter-Glo ATP luminescence, 72 h. Potency, µM (highest dose often 46.1 µM), usual class: cytotoxic. actives 1.4% (n = 400,000); also: nearly all actives have a fitted effect of over 60% in size
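Luminescent ATP read-out (CellTiter-Glo) measures survival of drug-naive KB-3-1 cells after 72 h compound exposure at 37 °C. Titration series was screened from lowest to highest concentration, with DMSO vehicle plates as background controls.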
KB-V1 MDR tox = kills drug-selected multidrug resistant KB-V1 cells; KB-V1 MDR cells viability, CellTiter-Glo, 72 h; Potency, µM (doses to about 46.1 µM), usual class: cytotoxic; actives 3.4% (n = 400,000); AID 1347076; also: nearly all actives have a fitted effect of over 60% in size
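Cytotoxicity via CellTiter-Glo luminescence after 72 h compound exposure at 37 degrees C. Cells: drug-selected KB-V1 line, DMEM phenol-red free plus 10% FBS. Compounds tested at multiple concentrations; normalized data fitted to concentration-effect curves.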
SW480 rereplic = DNA re-replication induction in SW480 cells; actives 1.8% (n = 340,000); SW480 DNA re-replication, Hoechst DNA content imaging, 48 h; Potency, µM (top dose mostly 46.1 µM), usual class: activators; also: nearly all actives have a fitted effect of over 55% in size
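Hoechst fluorescence of nuclei (405 nm excitation, 500-530 nm emission) measured by plate-scanning imager after 48 hr compound exposure at 37 C; re-replication scored as increased number of nuclei with elevated intensity.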
DRD3 agonist = activates the human D3 dopamine receptor; P35462; D3R DiscoveRx beta-arrestin cells, luminescence, 90 min; max activation, %; actives 0.58% (n = 410,000); AID 652048; in the data active = max activation above about 30%
Target sequence (P35462 whole entry, looked up): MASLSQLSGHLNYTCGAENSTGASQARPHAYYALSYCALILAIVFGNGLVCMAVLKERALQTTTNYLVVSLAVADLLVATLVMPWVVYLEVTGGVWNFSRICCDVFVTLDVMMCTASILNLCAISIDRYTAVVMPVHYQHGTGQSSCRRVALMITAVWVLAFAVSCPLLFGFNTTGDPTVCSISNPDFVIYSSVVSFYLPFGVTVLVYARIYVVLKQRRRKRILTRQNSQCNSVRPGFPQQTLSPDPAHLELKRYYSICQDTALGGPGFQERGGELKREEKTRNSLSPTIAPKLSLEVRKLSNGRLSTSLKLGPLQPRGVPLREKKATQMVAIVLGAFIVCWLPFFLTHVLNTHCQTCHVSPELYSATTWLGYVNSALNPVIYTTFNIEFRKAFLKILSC
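Agonist-mode cell screen: cells plated at 1500/well and incubated overnight at 37 °C, then exposed to library compounds for 90 min at 37 °C. Detection reagent was added for 30–60 min at room temperature, and luminescence was read.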
DRD3 antagonist = blocks the human D3 dopamine receptor; AID 652054; P35462; max response, negative = inhibition, %; D3R cells, DiscoveRx beta-arrestin luminescence, antagonist mode; stronger effect = lower value; actives 2.5% (n = 360,000); in the data active = max response below about -50%; inconclusive = no clear call, values can overlap the other calls
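Cells plated overnight at 1500 cells/well, then exposed to library compounds with dopamine controls for 90 minutes at 37 degrees C. DiscoveRx reagent added for 30–60 minutes at room temperature; luminescence read, quantitative HTS format.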
A number is an active result; n = inactive; u = inconclusive; x = no result given; ! = not confirmed by another sample; [ ] = dose if it differs, or a comment. Rows were chosen to be rich in hits. Some 8.9% of all compounds tested hit in one or more screens of this group. Unless noted, calls follow the shape of the dose curve; as a rule, active = well fitted curve in the direction sought with a large enough effect; inconclusive = small, poorly fitted or top-dose-only effect, or another doubt; inactive = no such curve, though single readings can be large; an effect the other way counts as inactive or inconclusive.

SMILES	MCF10A rereplic	KB-3-1 tox	KB-V1 MDR tox	SW480 rereplic	DRD3 agonist	DRD3 antagonist
Cc1ccc(-c2cn3c(n2)sc2cc(C(=O)NC4CCCCCC4)ccc23)c(C)c1	x	n	n	x	n	x
Cc1cc(C)c2c(N)c(C(=O)N/N=C/c3cccs3)sc2n1	18.4µM	u	n	u	n	n
COCCNC(=O)c1ccc(-c2nc(CN3CCc4ccccc43)c(C)o2)cc1	x	u	10.3µM	x	n	x
N=c1oc2cc(O)ccc2cc1C(=O)Nc1nc2ccccc2s1	8.2µM	n	n	2.9µM	n	n
CN1CCN(c2ccc(CNC(=O)C3Cc4c(-c5ccc(Cl)cc5)ccnc4O3)cc2)CC1 (stereo not drawn)	x	n	u	x	n	-56
COC(=O)c1cc(CN2CCN(c3ccccc3)CC2)ccc1O	n	n	n	n	n	-56
Cc1nn(-c2ccccc2)c2sc(C(=O)N3CCc4ccccc4C3)cc12	n	n	18µM	n	n	n
Cc1noc(C)c1COc1ccc(C(=O)NNC(=O)c2ccccc2)cc1	21µM	4.6µM	7.3µM	13µM	n	n
O=C1c2ccccc2S(=O)(=O)c2cc(N3CCC(C(=O)N4CCCCC4)CC3)ccc21	n	u	n	n	38.5	n
N[C@H](C(=O)O)[C@@H](O)c1ccc(O)c(O)c1	x	x	x	x	n	x
CC(CNCC1CCCO1)COc1cccc2ccccc12 (stereo not drawn)	n	n	n	n	n	n
Cc1ccc(-c2nc3ccccc3c(=O)n2NC(=O)COc2ccccc2)cc1	n	n	u	n	n	n
CCN1CC2=C(OC(N)=C(C#N)C2c2cccs2)/C(=C/c2cccs2)C1 (stereo not drawn)	u	n	u	u	n	u
CCCn1c2ccccc2c2cnn(CC(=O)NCC3CCN(Cc4ccccc4C)CC3)c(=O)c21	x	n	n	x	n	x
O=C(Nc1nc2ccc(F)cc2s1)C1CCN(S(=O)(=O)c2cc([N+](=O)[O-])ccc2Cl)CC1	u	15µM	15µM	u	n	n
COc1ccc(C(CNC(=O)c2cccc(NS(=O)(=O)c3ccccc3)c2)N(C)C)cc1 (stereo not drawn)	n	n	n	n	n	u
Nc1ccc2ccc(O)cc2c1	7.3µM	n	n	18µM	n	n
CCC(c1nnnn1-c1ccc(OC)cc1)N1CCN(C/C=C/c2ccccc2)CC1 (stereo not drawn)	x	n	n	x	n	-57
CCOC(=O)c1[nH]c(C)c(C(=O)NC(CC)Cc2ccccc2)c1C (stereo not drawn)	x	n	u	x	n	x
CCc1ccc(-c2nn(CC(=O)NCc3ccccc3)c3c2cnc2ccc(F)cc23)cc1	x	n	n	x	n	x
O=S1(=O)N=C(N2CCN(Cc3ccccc3)CC2)c2ccccc21	n	n	n	n	n	n
COc1ccccc1-n1c(C)c(C(=O)O)c2cc(OC)c3ccccc3c21	n	n	n	n	n	n
COc1ccc(CNc2nc3c(-c4cccc(C)c4)nnn3c3ccccc23)cc1	x	n	n	x	n	x
Cc1ccc(-n2[nH]c(C)c(C=Nc3ccc4[nH]c(=O)[nH]c4c3)c2=O)cc1	u	20.6µM	u	u	n	n
Cc1noc(C)c1COc1ccc(C(=O)O)cc1	n	n	n	n	33	n
SMILES	MCF10A rereplic	KB-3-1 tox	KB-V1 MDR tox	SW480 rereplic	DRD3 agonist	DRD3 antagonist
COc1ccc(-n2c(SCC(=O)NCc3ccc(F)cc3)nc3c([nH]c4ccccc43)c2=O)cc1	x	n	n	x	n	x
CCN(CC)C(=O)c1csc(Nc2ccc(C)cc2)n1	n	n	15µM	n	n	n
CCN(CCCn1c(=S)[nH]c2ccc(N3CCOCC3)cc2c1=O)c1ccccc1	18µM	n	u	u	n	n
Cc1c(Cl)cccc1NC(=O)C1CCCN(c2nnc(-n3c(C)ccc3C)s2)C1 (stereo not drawn)	x	x	x	x	n	x
COc1ccccc1-c1nnc2sc(-c3cnccn3)nn12	18µM	n	n	u	n	n
O=C(CCN1Cc2ccccc2C1)c1ccc2c(c1)OCCO2	n	n	n	n	n	-52.4
COc1cc(SC)ccc1C(=O)Nc1ccc(Br)cn1	u	u	18µM	n	n	n
CN(CCC#N)C(=O)COC(=O)c1ccccc1C(=O)c1ccc(Cl)c([N+](=O)[O-])c1	9.2µM	u	n	n	n	n
COc1cccc(CNC(=O)CCn2nc(C)c3c(C)n(-c4ccccc4)nc3c2=O)c1	x	n	n	x	n	x
O=C(c1ccc(F)cc1)c1ccc(CN2C(=O)c3ccccc3C2=O)o1	n	n	n	n	n	n
O/N=C/c1cc(Br)cc(Br)c1OCc1ccccc1	u	n	u	n	n	n
COc1cccc(C2C3(C#N)C(N)=NC(OC)(OC)C23C#N)c1 (stereo not drawn)	n	n	n	n	n	n
O=C(c1ccccc1Cl)N1CCNCC1	n	n	n	n	n	n
CCc1cccc(NC(=O)COC(=O)c2cn(CC)c3nc(C)ccc3c2=O)c1	x	n	n	x	n	x
Oc1ccccc1CNc1cccc2cccnc12	n	n	n	n	n	n
COc1ccc(NC(=O)CCCn2c(=O)c3sccc3n(Cc3ccccc3C)c2=O)cc1	n	n	9.2µM	n	n	n
CCCNC(=S)Nc1ccc(Br)cc1	n	n	n	n	n	n
CCN1CCN(C(=O)CN(c2cc(OC)ccc2OC)S(C)(=O)=O)CC1	n	n	n	n	n	n
COc1ccc(NC(=O)c2cnn(-c3ccccc3)c2C)cc1	n	n	u	n	n	n
COc1ccc(-c2cc(C(F)(F)F)n3nc(C(=O)Nc4ccc(Cl)cc4C(F)(F)F)cc3n2)cc1OC	x	u	n	x	n	x

High-throughput results deposited in PubChem BioAssay by National Center for Advancing Translational Sciences (NCATS).
